Among the data in PubChem BioAssay (NCI) are growth values, retold here.

SMILES strings stand for the structures. About 83,000 compounds went through this panel and 20% of them were active in at least one assay; those are over-represented in the sample as a whole.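 Each cell line was grown in a 96-well plate and treated with one concentration of compound for 48 hours. Values below 10 were considered active.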 The source made the active and inactive calls.

The test system of the experiment is COLO 205 colon. The experiment is described as follows: NCI-60 one-dose screen, 48 h (100 = growth as untreated, 0 = no growth, -100 = all killed). Conditions: 10 µM unless noted.
As for `O=C(CSc1nc2sc3c(c2c(=O)n1-c1ccccc1)CCCCC3)N/N=C/c1cccc([N+](=O)[O-])c1`, the growth was 89.1% (inactive). The result for `O=C(Nc1cccc(Cl)c1)Nc1cccc(Cn2c(=O)[nH]c3ccc(Oc4ncccn4)cc3c2=O)c1` reads 48.3% (inactive). As for `CCOC(=O)Cc1cnc(N/N=C(\C)c2cc3ccccc3o2)s1`, the growth is 108% (inactive). The result for `COC1/C=C/OC2(C)Oc3c(C)c(O)c4c(O)c(c(/C=N/Nc5ccc([N+](=O)[O-])cc5[N+](=O)[O-])c(O)c4c3C2=O)NC(=O)C(C)=C/C=C/C(C)C(O)C(C)C(O)C(C)C(OC(C)=O)C1C` (stereo unspecified) reads 24.9% (inactive). Consider `COC(=O)CC[C@@H]1O[C@@H](c2cccc(C(F)(F)F)c2)[C@@H](O)[C@H]1O`, for which the growth was 108% (inactive). With `COc1ccc(/C=N/NC(=O)c2ccc(-n3cc(-c4ccccc4)nn3)cc2)cc1OC`, the growth is 91.7% (inactive). Regarding `COC(=O)c1c2c(c(C)[n+]([O-])c1C)C(=O)C(NCc1cccc(OC)c1)=CC2=O`, the growth is -63.4% (active). On to `Nc1n[nH]c2cccc(C#Cc3cccc(C(=O)Nc4cc(C(F)(F)F)cc(C(F)(F)F)c4)c3)c12`, for which the growth is 81% (inactive). For the compound `OB1OCc2cc(/C=C/c3cccc(C(F)(F)F)c3)ccc21`, the growth is 25.6% (inactive). As for `CNC(=O)c1[nH]cc(-c2ccc(OC)cc2)c1-c1cc(OC)c2c(c1OC)OCO2`, the growth was 118% (inactive). `COc1ccc(-c2cc(-c3ccc(Cl)cc3)c(C#N)c(=O)n2Cc2ccc(C(=O)Nc3ccccc3N)cc2)cc1`: the growth is 95.8% (inactive). `CC1CCc2c(C(=O)Nc3ncc(Cc4cccc([N+](=O)[O-])c4)s3)csc2C1` (stereo unspecified): the growth was 10.8% (inactive). Consider `N#Cc1nc(-c2ccc(Cl)cc2)oc1S(=O)(=O)N1CCN(c2ccc(F)cc2)CC1`, for which the growth is 102% (inactive). The result for `COc1c(B(O)O)cccc1-c1nc2c(F)cc3[nH]ncc3c2c2c1CCCC2` reads -20.2% (active); that for `O=S(=O)(NCCNc1nccc(-c2c(-c3ccc(F)c(O)c3)nc3sccn23)n1)c1ccc(O)cc1`, 34.7% (inactive). The same measure for `CCOC(=O)C(=O)C(C(=O)OCC)c1ccccc1` (stereo unspecified): 118% (inactive); for `COc1ccc(C(=O)/C=C/c2c(C(F)(F)F)nc3ccccn23)cc1OC`: -1.6% (active).

Regarding `CC(=O)O[C@H]1CC2CCC3C(CC[C@@]4(C)C3C[C@H]([N+]3(C)CCCCC3)[C@@H]4OC(C)=O)[C@@]2(C)C[C@@H]1N1CCCCC1` (stereo partly specified), the growth is 104% (inactive). Turning to `O=C1c2ccc3c4c5ccc(c24)C(=O)N1CCCOCCCCOCCCNCc1ccc(cc1)CNCCCOCCCCOCCCN(C3=O)C5=O`, the growth was -71% (active). The same measure for `CC(O)(c1ccccc1)C(c1ccccc1)C1CCCCN1` (stereo unspecified): 103% (inactive).

`CCCC/C=C/[C@@H]1C[C@H]1CCO`: the growth is 100% (inactive). The same measure for `COc1ccc(OC)c(Nc2nnc(-c3ccc(O)c(OC)c3)o2)c1`: 117% (inactive). For `N#CC1=C(N)Oc2c(ccc3ccccc23)C1c1ccccc1` (stereo unspecified), the growth was -49.8% (active). As to `OCCn1cc(-c2nc(-c3c[nH]c4ncccc34)cs2)c2ccccc21`, the growth is 85.9% (inactive). Regarding `Cn1cc(-c2csc(-c3cn(C(=O)OC(C)(C)C)c4ccc(Br)cc34)n2)c2ccnc(Cl)c21`, the growth was 90.9% (inactive). For `O=S(=O)(c1ccccc1)n1cc2c(c1)-c1nc(Nc3ncccn3)sc1CC2`, the growth is 61.9% (inactive).
